This test relates to Trypanosoma brucei. Nature of the test: Trypanosoma brucei 72 hour study. Also noted: scale not given: in the data most compounds retested in dose-response had high values. Format: functional, organism-based.

Among all 66,000 compounds or so, about 960 (1.5%) showed an effect of 50% or more. This is one part of a sample in which strong results are shown more often than they occur.

As for `COc1ccc(CNC(C)Cn2cccn2)c(OC)c1OC.Cl` (centres undefined), the “Percent Effect” value (30.3 µM, […]) came to 4.713% and the “Percent Effect” value (10 mM, 10 mM as filed; unlikely as a test dose) is -54.3%.

With `COc1cc(CNC(C)Cn2cccn2)cc2c1OCO2.Cl` (centres undefined), the “Percent Effect” value (30.3 µM, […]) is reported as -1.111%.

With `COc1cc(CNCC(O)c2cccc(F)c2)cc2c1OCO2.Cl` (centres undefined), where the note is “30.3 µM, […]”, the “Percent Effect” value is 81.63%.

For `COc1cc(CNCC(O)c2ccc(C)cc2)cc2c1OCCO2.Cl` (centres undefined), the “Percent Effect” value (30 µM, 30.03 µM) was determined as 42.56%.

Consider `COc1cc(CNCC(O)c2ccc(F)c(F)c2)cc2c1OCO2` (centres undefined), for which, under “30 µM, 30.03 µM”, the “Percent Effect” value was 4.493%.

For the molecule `COc1cc(CNC(C)Cn2ccnc2)cc2c1OCO2.Cl` (centres undefined), the “Percent Effect” value (30.3 µM, […]) came out at 4.669%.

`COc1cc(CNCC(O)c2ccc(C)cc2)cc2c1OCO2.Cl` (centres undefined): the “Percent Effect” value (30.3 µM, […]) stood at 100.7%.

For `Cl.Cl.c1cncc(COC[C@@H]2CCC[C@@]23CNCCO3)c1`, the “Percent Effect” value (30.3 µM, […]) was -44.98%.

Take `CC(C)N1CCC2(CC1)C(=O)N(CCN(C)C)c1ccccc12.O=C(O)C(F)(F)F.O=C(O)C(F)(F)F`: the “Percent Effect” value (30.3 µM, […]) stood at 5.685%.

Consider `O=C(O)C(F)(F)F.O=C(O)C(F)(F)F.O=C(O)C(F)(F)F.c1ccc(CN2CC[C@@H]3[C@@H](CO[C@@H]3CNc3ncccn3)C2)nc1`, for which, under “30.3 µM, […]”, the “Percent Effect” value is -6.943%.

Regarding `COc1ccc(CN2C[C@@H]3OCCN(c4ncccn4)[C@@H]3C2)cc1.O=C(O)C(F)(F)F.O=C(O)C(F)(F)F`, under “30 µM, 30.03 µM”, the “Percent Effect” value is given as -40.73%.

`COc1cc2nc(NCc3ccc(C)nc3)nc(N)c2cc1OC`: under “30.3 µM, […]”, the “Percent Effect” value is listed as 100.6%.

With `O=C(C[C@@H]1COC[C@H]2CN(C3CCC3)C[C@@H]12)NCc1cccnc1.O=C(O)C(F)(F)F.O=C(O)C(F)(F)F`, the “Percent Effect” value (30.3 µM, […]) is recorded as 12.19%.

`COc1ccc(CCNCc2c(C)nn(C)c2N(C)C)cc1OC.Cl`: the “Percent Effect” value (30.3 µM, […]) is reported as -31.69%.

Consider `O=C(c1ccc(Cl)cc1-n1cnnn1)N1CCC2(CC1)OCCO2`, for which the “Percent Effect” value (30 µM, 30.03 µM) is on record as -30.99%.

For the molecule `O=C(c1cnn2c1OCCC2)N1CCC2(CC1)OCCO2`, the “Percent Effect” value (30 µM, 30.03 µM) is 55.16%.

In the case of `O=C(c1ccccc1-n1cnnn1)N1CCC2(CC1)OCCO2`, the “Percent Effect” value (30 µM, 30.03 µM) is on record as -25.19%.

Turning to `Cn1ccnc1NC[C@@H]1CCC[C@@H]2CN(Cc3cccnc3)C[C@@H]21.O=C(O)C(F)(F)F`, the “Percent Effect” value (30.3 µM, […]) is -5.749%.

For `CN1C[C@H](NC(=O)c2cscn2)[C@@H]2OCCC[C@@H]21.O=C(O)C(F)(F)F`, the “Percent Effect” value (30.3 µM, […]) was -88.97%.

`COCCNC(=O)[C@@]12CCO[C@@H]1CCN(Cc1ccncc1)C2.O=C(O)C(F)(F)F.O=C(O)C(F)(F)F`: the “Percent Effect” value (30 µM, 30.03 µM) stood at 13.68%.

In the case of `c1ccc(CO[C@H]2C[C@@H]3CN(Cc4cncnc4)C[C@@H]3C2)cc1`, the “Percent Effect” value (30.3 µM, […]) is on record as -7.208%.

For the molecule `Cc1ncc(CN2C[C@H]3C[C@H](OCc4ccccc4)C[C@H]3C2)cn1`, the “Percent Effect” value (30.3 µM, […]) came out at 6.96%.

As to `c1ccc(CO[C@H]2C[C@@H]3CN(Cc4cccnc4)C[C@@H]3C2)cc1`, the “Percent Effect” value (30.3 µM, […]) is given as 51.09%.

Turning to `CN(C)CCN1CCN(Cc2nccs2)Cc2cccnc21.O=C(O)C(F)(F)F.O=C(O)C(F)(F)F.O=C(O)C(F)(F)F`, the “Percent Effect” value (30.3 µM, […]) is listed as -78.15%.

Turning to `O=C(NCCc1ccccn1)[C@@]12CCO[C@@H]1CCN(C1CCC1)C2.O=C(O)C(F)(F)F.O=C(O)C(F)(F)F`, for the setting “30.3 µM, […]”, the “Percent Effect” value turned out to be 7.888%.

Consider `O=C(O)C(F)(F)F.O=C(O)C(F)(F)F.c1ccc(OCC2C[C@@H]3[C@@H](C2)OCCN3CC2CCOCC2)nc1` (some centres undefined), for which the “Percent Effect” value (30.3 µM, […]) is -46.45%.

Turning to `CCN1CCN(Cc2nc(CC(C)C)no2)CC1`, the “Percent Effect” value (10 µM) is -12.44%.

With `CCN1CCN(Cc2csc(C(C)C)n2)CC1`, the “Percent Effect” value (30.3 µM, […]) was 81.77%.

Turning to `CC(C)c1nc(CC(=O)N2CCN(C)CC2c2ccccc2)cs1` (centres undefined), the “Percent Effect” value (30 µM, 30.03 µM) is on record as -91.57%.

For `COCCCNc1c(C#N)c2c(c3nncn13)CN(C)CC2.Cl`, the “Percent Effect” value (30 µM, 30.03 µM) is listed as -37.83%.

For `Cl.Cl.c1ccc(COC[C@H]2CCC[C@@]23CNCCO3)nc1`, the “Percent Effect” value (30.3 µM, […]) is given as -51.33%.

As to `O=C(O)C(F)(F)F.O=C(O)C(F)(F)F.c1cnc(N2CCO[C@H]3CN(CC4CCOCC4)C[C@H]32)nc1`, the “Percent Effect” value (30.3 µM, […]) is given as -91.37%.

With `O=C(O)C(F)(F)F.c1cc(CN2CC[C@@H]3CN(c4cnccn4)C[C@@H]3C2)ccn1`, under “30.3 µM, […]”, the “Percent Effect” value is given as -4.355%.

Turning to `COc1cc(CNCC(O)c2ccccc2F)cc2c1OCO2` (centres undefined), the “Percent Effect” value (30.3 µM, […]) is 55.14%.

As to `COc1cc(CNC(C)Cn2cccn2)cc2c1OCCO2.Cl` (centres undefined), the “Percent Effect” value was -12.29% (30.3 µM, […]) and -15.19% (10 mM, 10 mM as filed; unlikely as a test dose).

In the case of `COc1cc(CNC(C)Cn2ccnc2)cc2c1OCCO2` (centres undefined), the “Percent Effect” value (30.3 µM, […]) was -9.51%.

On to `COc1cc(CNCC(O)c2ccc(F)cc2F)cc2c1OCO2` (centres undefined), for which, under “30.3 µM, […]”, the “Percent Effect” value is reported as 68.01%.

As for `Cc1nc(CN2CCN3C[C@H](Oc4cncnc4)C[C@H]3C2)cs1.O=C(O)C(F)(F)F.O=C(O)C(F)(F)F`, the “Percent Effect” value (30.3 µM, […]) is recorded as -64.45%.

As for `Cc1cnc(N2CC3(CCN(Cc4cccnc4)C3)C2)nc1.O=C(O)C(F)(F)F.O=C(O)C(F)(F)F`, the “Percent Effect” value (30.3 µM, […]) is -6.103%.

For the molecule `O=C(O)C(F)(F)F.O=C(O)C(F)(F)F.c1cnc(N2CCN3C[C@H](Oc4cncnc4)C[C@H]3C2)nc1`, the “Percent Effect” value (30.3 µM, […]) is listed as -14.25%.

`CCN1CCc2c(cccc2NC(=O)CN(C)C2CCSC2)C1` (centres undefined): the “Percent Effect” value (30 µM, 30.03 µM) is on record as -20.21%.

As for `O=C(O)C(F)(F)F.c1cncc(CN2C[C@H]3CCC[C@@H](CNc4cnccn4)[C@H]3C2)c1`, for the setting “30.3 µM, […]”, the “Percent Effect” value was -2.256%.

For the molecule `Cc1ccc(CN2CC[C@]3(C[C@H](OCc4ccccn4)CO3)C2)o1.O=C(O)C(F)(F)F.O=C(O)C(F)(F)F`, under “30 µM, 30.03 µM”, the “Percent Effect” value is on record as 4.871%.

`O=C(c1ccc2c(c1)COC2)N1CCC(Nc2ccccc2)CC1`: for the setting “30 µM, 30.03 µM”, the “Percent Effect” value is listed as 15.22%.

Regarding `O=C(Cc1c[nH]c2ccccc12)N1CCC(Nc2ccccc2)CC1`, the “Percent Effect” value (30.3 µM, […]) is listed as -16.2%.

For the molecule `O=C(c1cc2cc(F)ccc2[nH]1)N1CCC(Nc2ccc(F)cc2)CC1`, the “Percent Effect” value (30.3 µM, […]) is listed as 86.11%.

With `O=C(O)C(F)(F)F.O=C(O)C(F)(F)F.O=C(O)C(F)(F)F.c1cc(CN2CCO[C@H]3[C@H](OCCN4CCCC4)CC[C@@H]32)ccn1`, the “Percent Effect” value (30.3 µM, […]) was -7.413%.

Regarding `C[C@H]1C[C@H]2CN(Cc3ccccn3)CC[C@@H]2O1.O=C(O)C(F)(F)F.O=C(O)C(F)(F)F`, for the setting “30 µM, 30.03 µM”, the “Percent Effect” value is -2.942%.

Regarding `CCOCCN1C[C@@H]2CCCO[C@@H]2[C@H](NC(=O)c2cnoc2C)C1.O=C(O)C(F)(F)F`, where the note is “30.3 µM, […]”, the “Percent Effect” value was -87.51%.

Take `O=C(c1csc(-c2ncccn2)n1)N1CCN2CCCCC2C1` (centres undefined): the “Percent Effect” value (30 µM, 30.03 µM) is recorded as 9.676%.

With `O=C(Cc1ccc(-n2cccn2)cc1)N1CCN2CCCCC2C1` (centres undefined), the “Percent Effect” value (30 µM, 30.03 µM) stood at 56.58%.

Regarding `O=C(Cc1csc(-c2ncccn2)n1)N1CCN2CCCCC2C1` (centres undefined), the “Percent Effect” value (30 µM, 30.03 µM) is -4.944%.

For `CCS(=O)(=O)N1CCc2ccc(NC(=O)Nc3cccc(C#N)c3)cc21`, where the note is “30 µM, 30.03 µM”, the “Percent Effect” value came to 29.43%.

Take `O=C(O)C(F)(F)F.O=C(O)C(F)(F)F.O=C1CC[C@@H]2[C@@H](CCN2Cc2ccccn2)N1CC1CC1`: the “Percent Effect” value (30.3 µM, […]) stood at 9.459%.

For `CNC(C)Cc1ccccc1Sc1ccc(O)cc1.Cl` (centres undefined), where the note is “30 µM, 30.03 µM”, the “Percent Effect” value is given as -13.84%.

For the molecule `CC(N)Cc1ccccc1Sc1ccc(O)cc1.CC(N)Cc1ccccc1Sc1ccc(O)cc1.O=C(O)C(=O)O` (centres undefined), where the note is “30 µM, 30.03 µM”, the “Percent Effect” value came to 73.02%.

Take `CC(N)Cc1ccccc1Sc1ccccc1.O=C(O)/C=C\C(=O)O` (centres undefined): the “Percent Effect” value (30 µM, 30.03 µM) amounted to 99.41%.

As for `O=C(O)C(F)(F)F.O=C(O)C(F)(F)F.c1cncc(O[C@H]2CC[C@H]3[C@H]2OCCN3C2CCCC2)c1`, the “Percent Effect” value (30 µM, 30.03 µM) is recorded as -21.55%.

`CN(C)[C@@H]1CN(C(=O)Cc2cccs2)[C@@H]2CCCO[C@H]12.O=C(O)C(F)(F)F`: the “Percent Effect” value (30.3 µM, […]) is -91.09%.

With `COCCN1CC[C@]2(CN(Cc3cccnc3)C[C@H]2C)C1=O.O=C(O)C(F)(F)F.O=C(O)C(F)(F)F`, where the note is “30.3 µM, […]”, the “Percent Effect” value is listed as -47.24%.

For `CN1C(Cn2cccn2)C[C@@H]2CN(Cc3cccnc3)CC[C@@H]21.O=C(O)C(F)(F)F.O=C(O)C(F)(F)F.O=C(O)C(F)(F)F.O=C(O)C(F)(F)F` (some centres undefined), where the note is “30.3 µM, […]”, the “Percent Effect” value is on record as -14.63%.

For `COCCN1CCO[C@@H]2CN(S(=O)(=O)c3cccnc3)C[C@@H]2C1.O=C(O)C(F)(F)F.O=C(O)C(F)(F)F`, the “Percent Effect” value (30.3 µM, […]) is -14.72%.
